# How the values were obtained:
# [1] = target: Ephrin type-A receptor 4 (Homo sapiens) (UniProt P54764); details: at 1 µM
# [2] = target: Ephrin type-A receptor 4 (Homo sapiens) (UniProt P54764); details: at 10 µM
# [3] = target: Ephrin type-A receptor 5 (Homo sapiens) (UniProt P54756); details: at 1 µM
# [4] = target: Ephrin type-A receptor 5 (Homo sapiens) (UniProt P54756); details: at 10 µM
# [5] = target: Ephrin type-A receptor 7 (Homo sapiens) (UniProt Q15375); details: at 10 µM
# [6] = target: T1, Ephrin type-B receptor 1 (Homo sapiens) (UniProt P54762); details: at 1 µM
# T1 sequence (whole entry): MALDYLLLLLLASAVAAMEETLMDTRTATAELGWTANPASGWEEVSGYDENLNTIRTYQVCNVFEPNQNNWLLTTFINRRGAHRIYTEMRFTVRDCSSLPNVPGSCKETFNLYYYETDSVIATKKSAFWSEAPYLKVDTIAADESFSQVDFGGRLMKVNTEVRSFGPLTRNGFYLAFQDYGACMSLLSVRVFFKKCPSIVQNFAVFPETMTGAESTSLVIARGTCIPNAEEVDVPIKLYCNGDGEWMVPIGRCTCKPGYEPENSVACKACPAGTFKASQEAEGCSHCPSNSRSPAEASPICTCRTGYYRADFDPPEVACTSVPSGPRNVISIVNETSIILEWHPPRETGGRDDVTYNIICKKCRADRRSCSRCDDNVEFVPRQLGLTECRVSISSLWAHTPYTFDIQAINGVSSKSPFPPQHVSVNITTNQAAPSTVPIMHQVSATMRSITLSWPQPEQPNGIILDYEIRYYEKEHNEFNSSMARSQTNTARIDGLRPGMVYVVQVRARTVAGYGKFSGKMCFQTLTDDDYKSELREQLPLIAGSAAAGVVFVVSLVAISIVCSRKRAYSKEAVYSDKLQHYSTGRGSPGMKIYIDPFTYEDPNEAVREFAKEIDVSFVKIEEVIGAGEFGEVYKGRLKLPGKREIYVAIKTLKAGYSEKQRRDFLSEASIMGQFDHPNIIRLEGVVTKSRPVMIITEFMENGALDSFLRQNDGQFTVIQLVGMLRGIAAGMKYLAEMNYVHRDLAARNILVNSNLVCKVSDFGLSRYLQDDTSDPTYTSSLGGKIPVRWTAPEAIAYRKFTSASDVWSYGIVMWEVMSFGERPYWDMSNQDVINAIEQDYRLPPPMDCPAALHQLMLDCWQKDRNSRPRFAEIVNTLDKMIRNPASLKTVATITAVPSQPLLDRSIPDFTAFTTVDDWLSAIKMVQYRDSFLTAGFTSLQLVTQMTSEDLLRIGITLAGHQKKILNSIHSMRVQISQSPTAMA
# [7] = target: T1, Ephrin type-B receptor 1 (Homo sapiens); details: at 10 µM
# [8] = target: T2, Ephrin type-B receptor 2 (Homo sapiens) (UniProt P29323); details: at 1 µM
# T2 sequence (whole entry): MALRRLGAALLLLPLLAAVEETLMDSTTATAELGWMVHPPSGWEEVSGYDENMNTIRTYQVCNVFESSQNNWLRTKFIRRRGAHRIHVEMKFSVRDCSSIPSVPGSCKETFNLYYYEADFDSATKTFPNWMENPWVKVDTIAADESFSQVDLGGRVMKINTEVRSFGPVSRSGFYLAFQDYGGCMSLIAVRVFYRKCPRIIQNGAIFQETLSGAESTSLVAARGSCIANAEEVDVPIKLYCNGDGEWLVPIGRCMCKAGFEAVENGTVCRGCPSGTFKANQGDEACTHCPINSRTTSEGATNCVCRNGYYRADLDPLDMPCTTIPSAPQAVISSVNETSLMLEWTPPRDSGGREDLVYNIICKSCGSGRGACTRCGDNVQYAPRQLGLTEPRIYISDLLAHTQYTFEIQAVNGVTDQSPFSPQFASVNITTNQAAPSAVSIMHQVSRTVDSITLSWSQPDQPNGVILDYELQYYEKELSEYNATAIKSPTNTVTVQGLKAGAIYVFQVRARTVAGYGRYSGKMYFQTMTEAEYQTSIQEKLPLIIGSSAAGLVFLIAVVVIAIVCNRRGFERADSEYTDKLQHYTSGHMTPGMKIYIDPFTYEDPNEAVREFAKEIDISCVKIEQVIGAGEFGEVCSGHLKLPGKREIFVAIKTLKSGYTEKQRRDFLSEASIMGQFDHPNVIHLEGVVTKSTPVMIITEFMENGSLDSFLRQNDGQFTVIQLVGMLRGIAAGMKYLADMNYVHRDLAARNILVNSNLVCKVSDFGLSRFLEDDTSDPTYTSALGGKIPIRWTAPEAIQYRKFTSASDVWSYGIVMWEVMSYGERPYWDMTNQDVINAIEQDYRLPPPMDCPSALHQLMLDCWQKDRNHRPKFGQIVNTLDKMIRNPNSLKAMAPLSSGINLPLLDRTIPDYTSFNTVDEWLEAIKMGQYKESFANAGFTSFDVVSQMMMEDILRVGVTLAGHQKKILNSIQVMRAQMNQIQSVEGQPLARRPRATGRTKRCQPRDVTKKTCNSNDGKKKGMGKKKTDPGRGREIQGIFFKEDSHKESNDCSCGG
# [9] = target: T2, Ephrin type-B receptor 2 (Homo sapiens); details: at 10 µM
# [10] = target: T3, Ephrin type-B receptor 3 (Homo sapiens) (UniProt P54753); details: at 1 µM
# T3 sequence (whole entry): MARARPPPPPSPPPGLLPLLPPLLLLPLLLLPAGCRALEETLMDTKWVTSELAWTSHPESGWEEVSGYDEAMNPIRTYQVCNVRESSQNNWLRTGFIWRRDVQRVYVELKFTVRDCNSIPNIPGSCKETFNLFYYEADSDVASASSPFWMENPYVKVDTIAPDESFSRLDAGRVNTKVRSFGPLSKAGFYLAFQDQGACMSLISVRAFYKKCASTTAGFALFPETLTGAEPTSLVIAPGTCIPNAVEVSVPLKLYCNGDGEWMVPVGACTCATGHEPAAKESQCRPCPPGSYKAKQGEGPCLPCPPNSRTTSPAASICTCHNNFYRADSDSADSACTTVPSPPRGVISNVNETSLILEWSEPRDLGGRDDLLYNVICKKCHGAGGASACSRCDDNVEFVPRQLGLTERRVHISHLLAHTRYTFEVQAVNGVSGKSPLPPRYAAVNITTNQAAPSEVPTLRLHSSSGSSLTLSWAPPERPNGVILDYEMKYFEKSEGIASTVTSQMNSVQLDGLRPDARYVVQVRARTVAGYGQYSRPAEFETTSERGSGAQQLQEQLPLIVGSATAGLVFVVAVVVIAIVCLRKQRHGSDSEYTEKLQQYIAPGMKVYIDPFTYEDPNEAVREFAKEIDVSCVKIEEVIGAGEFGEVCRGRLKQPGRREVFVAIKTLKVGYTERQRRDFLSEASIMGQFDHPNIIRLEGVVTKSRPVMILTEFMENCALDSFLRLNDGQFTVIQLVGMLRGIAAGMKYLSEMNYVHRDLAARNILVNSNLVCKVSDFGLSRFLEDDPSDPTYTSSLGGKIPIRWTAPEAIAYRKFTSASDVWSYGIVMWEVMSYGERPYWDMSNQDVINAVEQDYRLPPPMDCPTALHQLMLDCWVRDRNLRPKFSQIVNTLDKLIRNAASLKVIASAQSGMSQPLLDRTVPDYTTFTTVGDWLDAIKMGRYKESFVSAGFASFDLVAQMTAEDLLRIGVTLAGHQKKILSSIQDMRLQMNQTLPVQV
# [11] = target: T3, Ephrin type-B receptor 3 (Homo sapiens); details: at 10 µM
# [12] = target: T4, Ephrin type-B receptor 4 (Homo sapiens) (UniProt P54760); details: at 10 µM
# T4 sequence (whole entry): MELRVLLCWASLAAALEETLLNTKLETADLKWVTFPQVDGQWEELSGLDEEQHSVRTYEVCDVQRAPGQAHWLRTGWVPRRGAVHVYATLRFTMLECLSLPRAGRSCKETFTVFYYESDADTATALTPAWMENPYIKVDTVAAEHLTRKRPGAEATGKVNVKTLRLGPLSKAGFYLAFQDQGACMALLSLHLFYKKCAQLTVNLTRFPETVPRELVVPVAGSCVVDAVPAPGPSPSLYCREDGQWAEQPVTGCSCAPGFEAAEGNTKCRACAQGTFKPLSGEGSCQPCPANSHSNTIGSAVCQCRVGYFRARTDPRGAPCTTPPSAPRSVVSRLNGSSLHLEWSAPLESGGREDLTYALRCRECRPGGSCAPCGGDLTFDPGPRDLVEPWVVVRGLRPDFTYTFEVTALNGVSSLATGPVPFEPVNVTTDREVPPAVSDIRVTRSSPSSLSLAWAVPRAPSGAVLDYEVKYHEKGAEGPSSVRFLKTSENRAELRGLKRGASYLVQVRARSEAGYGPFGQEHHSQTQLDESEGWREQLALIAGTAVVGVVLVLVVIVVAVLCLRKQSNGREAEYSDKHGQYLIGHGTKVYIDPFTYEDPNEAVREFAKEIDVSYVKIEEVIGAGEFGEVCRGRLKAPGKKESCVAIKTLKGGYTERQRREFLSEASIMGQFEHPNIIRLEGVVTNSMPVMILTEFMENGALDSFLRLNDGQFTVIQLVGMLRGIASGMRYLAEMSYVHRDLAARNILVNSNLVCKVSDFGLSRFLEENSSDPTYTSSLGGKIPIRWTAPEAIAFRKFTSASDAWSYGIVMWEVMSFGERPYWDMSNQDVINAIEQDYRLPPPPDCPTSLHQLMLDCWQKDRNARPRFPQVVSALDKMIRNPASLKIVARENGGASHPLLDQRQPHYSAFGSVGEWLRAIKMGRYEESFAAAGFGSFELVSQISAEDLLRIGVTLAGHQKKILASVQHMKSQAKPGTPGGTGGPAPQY
# [13] = target: Receptor tyrosine-protein kinase erbB-4 (Homo sapiens) (UniProt Q15303); details: at 1 µM
# Sequence of Receptor tyrosine-protein kinase erbB-4 (Homo sapiens) (Q15303 whole entry): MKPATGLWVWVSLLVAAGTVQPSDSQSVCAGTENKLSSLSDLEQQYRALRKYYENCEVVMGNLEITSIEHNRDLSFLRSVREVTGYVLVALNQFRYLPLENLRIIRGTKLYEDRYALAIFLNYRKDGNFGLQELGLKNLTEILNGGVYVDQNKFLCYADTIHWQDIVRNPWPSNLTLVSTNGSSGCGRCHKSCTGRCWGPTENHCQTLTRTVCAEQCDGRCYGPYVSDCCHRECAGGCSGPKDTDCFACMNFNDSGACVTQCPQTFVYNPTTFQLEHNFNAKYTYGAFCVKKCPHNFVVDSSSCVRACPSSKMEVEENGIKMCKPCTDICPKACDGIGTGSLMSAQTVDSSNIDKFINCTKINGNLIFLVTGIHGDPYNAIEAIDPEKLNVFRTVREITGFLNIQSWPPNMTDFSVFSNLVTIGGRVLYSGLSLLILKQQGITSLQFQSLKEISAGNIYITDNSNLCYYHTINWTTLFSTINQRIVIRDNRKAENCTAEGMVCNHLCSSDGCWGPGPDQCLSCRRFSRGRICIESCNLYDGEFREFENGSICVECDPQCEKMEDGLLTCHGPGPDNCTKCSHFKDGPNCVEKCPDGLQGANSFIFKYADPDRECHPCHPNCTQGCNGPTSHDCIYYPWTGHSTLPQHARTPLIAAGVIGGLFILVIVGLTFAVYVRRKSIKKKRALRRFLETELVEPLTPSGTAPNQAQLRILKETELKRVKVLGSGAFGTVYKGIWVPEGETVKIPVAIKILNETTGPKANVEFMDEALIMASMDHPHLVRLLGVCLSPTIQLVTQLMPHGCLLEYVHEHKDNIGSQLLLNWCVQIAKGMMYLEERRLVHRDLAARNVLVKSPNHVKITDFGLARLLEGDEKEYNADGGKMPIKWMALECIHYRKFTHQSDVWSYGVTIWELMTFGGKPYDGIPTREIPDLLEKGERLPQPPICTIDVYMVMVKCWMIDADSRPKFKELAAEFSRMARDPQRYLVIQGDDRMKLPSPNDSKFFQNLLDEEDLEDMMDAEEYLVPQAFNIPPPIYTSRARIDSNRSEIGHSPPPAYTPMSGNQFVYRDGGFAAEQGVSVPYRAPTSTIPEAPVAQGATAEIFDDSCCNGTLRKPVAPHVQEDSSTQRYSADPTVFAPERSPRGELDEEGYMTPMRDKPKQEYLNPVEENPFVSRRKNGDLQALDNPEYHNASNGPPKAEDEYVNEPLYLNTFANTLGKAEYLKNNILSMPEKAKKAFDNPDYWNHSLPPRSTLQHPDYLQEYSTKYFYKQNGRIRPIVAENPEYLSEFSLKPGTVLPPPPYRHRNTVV
# [14] = target: Receptor tyrosine-protein kinase erbB-4 (Homo sapiens) (UniProt Q15303); details: at 10 µM
# [15] = target: T4, Ephrin type-B receptor 4 (Homo sapiens); details: at 1 µM
# [16] = target: T5, Ephrin type-A receptor 3 (Homo sapiens) (UniProt P29320); details: at 10 µM
# T5 sequence (whole entry): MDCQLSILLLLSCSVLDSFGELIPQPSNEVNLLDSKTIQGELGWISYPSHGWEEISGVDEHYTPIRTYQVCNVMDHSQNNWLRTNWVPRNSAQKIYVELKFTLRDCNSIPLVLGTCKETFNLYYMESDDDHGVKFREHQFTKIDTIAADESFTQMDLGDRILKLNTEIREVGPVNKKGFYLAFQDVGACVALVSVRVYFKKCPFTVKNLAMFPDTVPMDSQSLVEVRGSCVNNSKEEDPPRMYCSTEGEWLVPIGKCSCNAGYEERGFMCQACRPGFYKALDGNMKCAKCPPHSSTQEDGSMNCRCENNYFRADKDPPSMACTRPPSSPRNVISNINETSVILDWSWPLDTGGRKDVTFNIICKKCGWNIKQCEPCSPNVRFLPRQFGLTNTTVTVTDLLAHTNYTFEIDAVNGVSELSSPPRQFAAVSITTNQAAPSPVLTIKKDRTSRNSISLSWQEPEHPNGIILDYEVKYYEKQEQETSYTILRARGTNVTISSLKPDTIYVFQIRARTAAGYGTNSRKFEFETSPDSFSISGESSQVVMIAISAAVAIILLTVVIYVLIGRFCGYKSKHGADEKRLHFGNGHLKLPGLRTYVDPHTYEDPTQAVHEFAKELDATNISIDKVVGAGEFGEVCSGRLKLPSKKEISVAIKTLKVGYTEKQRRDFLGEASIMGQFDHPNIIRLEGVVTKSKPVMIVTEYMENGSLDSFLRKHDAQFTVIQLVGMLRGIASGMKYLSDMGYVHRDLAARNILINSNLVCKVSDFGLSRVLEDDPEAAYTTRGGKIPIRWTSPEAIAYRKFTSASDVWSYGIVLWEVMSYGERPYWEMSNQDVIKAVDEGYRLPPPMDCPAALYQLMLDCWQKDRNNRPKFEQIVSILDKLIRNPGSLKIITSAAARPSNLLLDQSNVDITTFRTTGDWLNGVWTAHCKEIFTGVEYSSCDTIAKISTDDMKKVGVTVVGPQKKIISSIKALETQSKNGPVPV
# [17] = target: Ephrin type-A receptor 7 (Homo sapiens) (UniProt Q15375); details: at 1 µM
# [18] = target: Focal adhesion kinase 1 (Homo sapiens) (UniProt Q05397); details: at 1 µM
# Sequence of Ephrin type-A receptor 7 (Homo sapiens) (Q15375 28-998 limits assumed): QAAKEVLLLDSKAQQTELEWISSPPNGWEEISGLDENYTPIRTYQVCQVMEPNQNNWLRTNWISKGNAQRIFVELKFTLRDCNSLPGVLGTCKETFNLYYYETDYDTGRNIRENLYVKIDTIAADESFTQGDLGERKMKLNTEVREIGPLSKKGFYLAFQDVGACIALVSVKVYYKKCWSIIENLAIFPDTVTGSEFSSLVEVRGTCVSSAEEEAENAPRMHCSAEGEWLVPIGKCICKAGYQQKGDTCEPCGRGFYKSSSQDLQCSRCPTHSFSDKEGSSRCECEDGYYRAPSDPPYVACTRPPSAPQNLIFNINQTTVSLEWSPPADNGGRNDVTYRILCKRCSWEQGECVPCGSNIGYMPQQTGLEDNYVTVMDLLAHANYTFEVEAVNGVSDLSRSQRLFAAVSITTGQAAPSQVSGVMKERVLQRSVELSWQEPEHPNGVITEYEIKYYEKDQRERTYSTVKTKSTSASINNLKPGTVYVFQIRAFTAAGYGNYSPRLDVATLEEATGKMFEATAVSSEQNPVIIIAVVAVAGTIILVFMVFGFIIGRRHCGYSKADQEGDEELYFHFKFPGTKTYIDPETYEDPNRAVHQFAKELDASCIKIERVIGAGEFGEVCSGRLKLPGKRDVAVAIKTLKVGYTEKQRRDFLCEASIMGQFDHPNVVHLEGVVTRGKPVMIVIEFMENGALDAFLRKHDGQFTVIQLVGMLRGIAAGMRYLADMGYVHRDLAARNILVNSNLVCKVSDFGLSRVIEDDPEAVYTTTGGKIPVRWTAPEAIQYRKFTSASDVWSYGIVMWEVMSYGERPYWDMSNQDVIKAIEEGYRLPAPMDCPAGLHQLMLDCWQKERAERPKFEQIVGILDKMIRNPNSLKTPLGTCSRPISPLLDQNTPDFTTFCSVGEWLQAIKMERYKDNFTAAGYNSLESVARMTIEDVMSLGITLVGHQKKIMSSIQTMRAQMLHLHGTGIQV
# Sequence of Ephrin type-A receptor 5 (Homo sapiens) (P54756 whole entry): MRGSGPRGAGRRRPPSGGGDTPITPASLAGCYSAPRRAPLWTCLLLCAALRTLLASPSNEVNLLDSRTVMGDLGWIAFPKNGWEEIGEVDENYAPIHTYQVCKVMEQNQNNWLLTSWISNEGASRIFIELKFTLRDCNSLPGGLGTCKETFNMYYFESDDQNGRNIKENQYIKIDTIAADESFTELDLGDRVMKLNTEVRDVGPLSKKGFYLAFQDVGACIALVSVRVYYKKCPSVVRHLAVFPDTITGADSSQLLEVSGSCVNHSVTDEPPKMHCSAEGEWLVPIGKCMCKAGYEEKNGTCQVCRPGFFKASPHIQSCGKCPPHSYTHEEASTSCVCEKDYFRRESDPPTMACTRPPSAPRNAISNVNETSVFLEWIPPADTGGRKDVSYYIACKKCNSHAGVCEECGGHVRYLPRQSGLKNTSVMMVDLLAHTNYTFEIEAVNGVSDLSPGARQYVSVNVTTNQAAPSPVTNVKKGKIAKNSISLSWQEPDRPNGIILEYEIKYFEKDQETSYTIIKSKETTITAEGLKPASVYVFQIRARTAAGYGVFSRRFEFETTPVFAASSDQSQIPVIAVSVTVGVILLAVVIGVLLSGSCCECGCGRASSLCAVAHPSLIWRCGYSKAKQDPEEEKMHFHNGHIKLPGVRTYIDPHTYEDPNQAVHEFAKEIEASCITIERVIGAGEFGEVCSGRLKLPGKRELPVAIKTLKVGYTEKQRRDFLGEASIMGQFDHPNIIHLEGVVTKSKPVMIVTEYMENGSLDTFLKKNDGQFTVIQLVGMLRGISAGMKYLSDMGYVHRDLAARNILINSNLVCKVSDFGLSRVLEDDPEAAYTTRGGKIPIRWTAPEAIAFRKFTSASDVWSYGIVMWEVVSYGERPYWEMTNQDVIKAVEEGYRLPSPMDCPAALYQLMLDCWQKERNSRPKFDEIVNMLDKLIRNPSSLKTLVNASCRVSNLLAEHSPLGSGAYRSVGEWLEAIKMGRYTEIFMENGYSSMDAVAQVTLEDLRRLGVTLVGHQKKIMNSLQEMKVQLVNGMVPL
# Sequence of Ephrin type-A receptor 4 (Homo sapiens) (P54764 whole entry): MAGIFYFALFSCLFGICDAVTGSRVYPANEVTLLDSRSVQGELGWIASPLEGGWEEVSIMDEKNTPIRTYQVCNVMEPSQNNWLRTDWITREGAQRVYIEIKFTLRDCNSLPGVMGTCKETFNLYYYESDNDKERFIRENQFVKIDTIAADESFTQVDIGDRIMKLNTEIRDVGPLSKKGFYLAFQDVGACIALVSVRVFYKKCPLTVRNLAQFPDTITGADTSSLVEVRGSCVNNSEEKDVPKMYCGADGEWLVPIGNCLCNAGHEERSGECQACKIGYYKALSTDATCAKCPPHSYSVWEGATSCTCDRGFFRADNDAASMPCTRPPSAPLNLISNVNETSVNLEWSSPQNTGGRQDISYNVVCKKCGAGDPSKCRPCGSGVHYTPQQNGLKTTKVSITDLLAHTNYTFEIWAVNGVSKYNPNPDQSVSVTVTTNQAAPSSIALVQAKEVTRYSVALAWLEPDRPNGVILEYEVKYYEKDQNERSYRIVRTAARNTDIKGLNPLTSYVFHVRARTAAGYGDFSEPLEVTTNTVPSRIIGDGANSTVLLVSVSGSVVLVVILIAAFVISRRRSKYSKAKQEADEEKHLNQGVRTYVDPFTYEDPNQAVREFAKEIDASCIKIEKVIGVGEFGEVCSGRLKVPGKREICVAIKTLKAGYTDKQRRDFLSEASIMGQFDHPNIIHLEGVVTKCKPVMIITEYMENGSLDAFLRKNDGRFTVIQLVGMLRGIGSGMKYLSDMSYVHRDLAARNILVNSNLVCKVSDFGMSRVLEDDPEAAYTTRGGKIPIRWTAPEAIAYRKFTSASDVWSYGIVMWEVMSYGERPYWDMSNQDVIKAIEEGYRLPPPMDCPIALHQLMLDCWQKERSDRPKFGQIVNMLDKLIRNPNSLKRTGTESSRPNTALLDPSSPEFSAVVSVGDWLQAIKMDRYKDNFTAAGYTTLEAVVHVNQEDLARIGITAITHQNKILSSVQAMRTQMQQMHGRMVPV
structure (smiles),measurement,setting,value
COc1ccc(CNC(=O)Nc2ncc([N+](=O)[O-])s2)cc1,residual activity,[1],100%
same,residual activity,[2],102%
same,residual activity,[3],114%
same,residual activity,[4],102%
same,residual activity,[5],80%
same,residual activity,[6],111%
same,residual activity,[7],80%
same,residual activity,[8],105%
same,residual activity,[9],117%
same,residual activity,[10],117% (inactive)
same,residual activity,[11],105%
same,residual activity,[12],78%
same,residual activity,[13],43%
same,residual activity,[14],33%
O=C1Nc2ccccc2/C1=C\c1c(Cl)[nH]c2ccccc12,residual activity,[3],118%
same,residual activity,[15],117%
same,residual activity,[12],134%
CCOC(=O)c1c(C)[nH]c(/C=C2\C(=O)Nc3ccccc32)c1C,residual activity,[16],99%
same,residual activity,[17],97%
same,residual activity,[5],93%
same,residual activity,[6],97%
same,residual activity,[18],133%
Oc1cccc(-c2nc(N3CCOCC3)c3oc4ncccc4c3n2)c1,residual activity,[3],98%
same,residual activity,[4],124%
same,residual activity,[6],95%
same,residual activity,[10],116% (inactive)
same,residual activity,[11],123%
same,residual activity,[18],144%
O=S(=O)(NCCNC/C=C/c1ccc(Br)cc1)c1cccc2cnccc12,residual activity,[3],117%
same,residual activity,[14],74%
NC(=O)c1ccc(-c2nc(-c3ccc4c(c3)OCCO4)c(-c3ccccn3)[nH]2)cc1,residual activity,[16],94%
same,residual activity,[6],93%
same,residual activity,[7],85%
same,residual activity,[8],96%
same,residual activity,[9],24%
same,residual activity,[10],117% (inactive)
same,residual activity,[11],98%
same,residual activity,[15],85%
same,residual activity,[12],41%
same,residual activity,[13],89%
same,residual activity,[14],59%

# Source: ChEMBL document CHEMBL2218924, “A broad activity screen in support of a chemogenomic map for kinase signalling research and drug discovery” (Biochem J, 2013)
